The values below come from PubChem BioAssay (NCI).

The panel holds about 83,000 compounds, 20% with a hit somewhere; the sample as a whole holds those more often.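 Values shown are percent growth following 48 h exposure of cells in 96-well plates to a single concentration of compound; below 10 was considered active.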 The source made the active and inactive calls.

One experiment concerns HCC-2998 colon. The experiment in a line: NCI-60 one-dose screen, 48 h (100 = growth as untreated, 0 = no growth, -100 = all killed). The conditions noted are these: 10 µM unless noted.
Turning to `O=C1c2cccnc2C(=O)c2nc3cc(N4CCN(C5CC5)CC4)ccc3nc21`, the growth was -80.8% (active).

`CC1NC(=S)NC(=O)/C1=C/c1cc(=O)oc2c1ccc1ccccc12` (stereo unspecified): the growth was 105% (inactive).

Regarding `Clc1ccc2c(c1)c(-c1ccccc1)nc1nncn12`, the growth was 113% (inactive).

As to `O=C1Nc2ccccc2/C1=N/c1nc(-c2ccc(Cl)cc2)cs1`, the growth was 86.4% (inactive).

With `CCCCCCNC(=O)Oc1ccc(/C(=C(/CC)Cc2ccccc2)c2ccc(OCCN(CC)CC)cc2)cc1`, the growth was 59.5% (inactive).

With `Clc1ccc(N2N=C(c3cccc(Nc4ccncc4)c3)CC2c2ccc(Br)cc2)cc1` (stereo unspecified), the growth is -67.7% (active).

As to `Cc1ccc(C2CC(c3cccc(Nc4ccncc4)c3)=NN2c2ccccc2)cc1` (stereo unspecified), the growth was -92.2% (active).

Turning to `CSc1nnc2c(=O)n(C)c(=O)n(C)c2n1`, the growth was 105% (inactive).

Turning to `O=S(=O)(NCCCNc1nccc(-c2c(-c3cccc(O)c3)nc3occn23)n1)c1ccc(F)cc1`, the growth is 109% (inactive).

For `O=C1Nc2c(ccc(Cl)c2Cl)/C1=C/c1ccc([N+](=O)[O-])cc1`, the growth is 108% (inactive).

For the compound `Cc1cccc(Oc2ccc(Nc3ncnc4ccc(NC(=O)CN(C)C)cc34)cc2Cl)c1`, the growth is 13.3% (inactive).

For the compound `CC(=O)c1cc2c(N)c(C(=O)Nc3cncc4ccccc34)sc2nc1C`, the growth is 106% (inactive).

Turning to `COc1ccc(-c2nc(N/N=C/c3c[nH]c4ccccc34)nc(N3CCOCC3)c2C#N)cc1`, the growth was 100% (inactive).

With `Cc1ccc(S(=O)(=O)Nc2ccc(Cl)cc2)cc1`, the growth is 104% (inactive).

On to `C=C1C(=O)O[C@H]2[C@H]1CC/C(COC(=O)CCCCCC(=O)OC/C1=C/CC[C@@]3(C)O[C@H]3[C@H]3OC(=O)C(=C)[C@@H]3CC1)=C\CC[C@@]1(C)O[C@@H]21`, for which the growth was 84.5% (inactive).

For `CCCCCN1C=C/C(=C\C(=O)N(C)c2ccc(Br)cc2)c2ccccc21`, the growth is 102% (inactive).

Turning to `C/C(=C(/c1ccccc1)c1ccc(OCC(O)CNCCN2CCOCC2)cc1)c1ccccc1` (stereo unspecified), the growth is -59.6% (active).

In the case of `Cn1c(COC(=O)NCCN2CCOCC2)nc2c(N3CCOCC3)nc(-c3ccccc3)nc21`, the growth was -53.8% (active).

Turning to `COc1cc(CCNc2nc3cc(N)cc(N)c3nc2-c2ccccc2)cc(OC)c1`, the growth is -5.77% (active).

Take `O=C(Nc1nc(-c2ccccc2Cl)cs1)c1cc(-c2ccccc2)nc2ccc(Cl)cc12`: the growth is 95.5% (inactive).

With `O=C1OC(=O)C2C1CC=CC2c1ccccc1` (stereo unspecified), the growth is 79.9% (inactive).

With `CCCCCCCCCCCC(=O)C(CCCCCCCCCC)C(=O)Nc1ccccc1` (stereo unspecified), the growth was 101% (inactive).

Regarding `COc1ccc(/C(=C\c2ccccc2)C(=O)O)cc1OC`, the growth is 103% (inactive).

In the case of `C=C1C(=O)O[C@H]2[C@H]1CC/C(COC(=O)/C=C/c1c[nH]c3ccccc13)=C\CC[C@@]1(C)O[C@@H]21`, the growth is -88.1% (active).

Regarding `CC1=CC[C@@H]2CC[C@]3(C)[C@H](CC[C@@H]4[C@@]5(C)CCCNC(C)(C)[C@@H]5CC[C@]43C)[C@H]2[C@@H]1C`, the growth was -51.5% (active).

For `N#CC1=C(N)Oc2c(ccc3ccccc23)C1c1ccc([N+](=O)[O-])cc1` (stereo unspecified), the growth was 85.9% (inactive).

In the case of `CN(C)C(=O)OCc1nc2c(N3CCOCC3)nc(-c3ccccc3)nc2n1C`, the growth was -78.3% (active).

Regarding `C=C(C)[C@@H]1CC[C@]2(C(=O)NCCCN(CCC#N)CCC#N)CC[C@]3(C)[C@H](CC[C@@H]4[C@@]5(C)CCC(=O)C(C)(C)[C@@H]5CC[C@]43C)[C@@H]12`, the growth is 108% (inactive).

In the case of `COc1ccc(-c2cnnc3c(-c4cccc(C(F)(F)F)c4)cnn23)cc1`, the growth is 81.5% (inactive).

As to `CN1CCN(C(=O)[C@]2(C)CC[C@]3(C)CC[C@]4(C)C(=CC(=O)[C@@H]5[C@@]6(C)CCC(=O)NC(C)(C)[C@@H]6CC[C@]54C)[C@@H]3C2)CC1`, the growth is 113% (inactive).

Consider `Cc1ccc2[nH]c(=S)n(-c3ccc(S(=O)(=O)Nc4ccc(Cl)nn4)cc3)c(=O)c2c1`, for which the growth is 104% (inactive).

On to `COc1cc(OC)c(/C=C/C(=O)c2ccc(Nc3ncnc4ccccc34)cc2)c(OC)c1`, for which the growth is 38.3% (inactive).

Regarding `O=C(/C=C/c1ccc[nH]1)c1ccc(-n2ccc(C(F)(F)F)n2)cc1`, the growth is 54.7% (inactive).

Regarding `COc1cc2nc(-c3ccc(C#N)cc3)[nH]c(=O)c2cc1OC`, the growth is 83.1% (inactive).

Regarding `O=c1[nH]nc(-c2ccc(Br)cc2)cc1Cc1ccc(O)cc1`, the growth was 118% (inactive).

Turning to `Clc1ccc(C2CC(c3cccc(Nc4ccncc4)c3)=NN2c2ccccc2)cc1` (stereo unspecified), the growth was -31.5% (active).

Consider `C=C(C)[C@@H]1CC[C@]2(CO)CC[C@]3(C)[C@H](CC[C@@H]4[C@@]5(C)CCCNC(C)(C)[C@@H]5CC[C@]43C)[C@@H]12`, for which the growth is -5.02% (active).

As to `c1ccc(C2CC(c3cccc(Nc4ccncc4)c3)=NN2c2ccccc2)cc1` (stereo unspecified), the growth is 3.07% (active).

For a further experiment, the system named is KM12 colon. The description is as above. The conditions noted are these: 10 µM unless noted.
Consider `O=C1c2cccnc2C(=O)c2nc3cc(N4CCN(C5CC5)CC4)ccc3nc21`, for which the growth is 9.27% (active).

As to `CC1NC(=S)NC(=O)/C1=C/c1cc(=O)oc2c1ccc1ccccc12` (stereo unspecified), the growth was 99.6% (inactive).

For `Clc1ccc2c(c1)c(-c1ccccc1)nc1nncn12`, the growth is 103% (inactive).

Turning to `O=C1Nc2ccccc2/C1=N/c1nc(-c2ccc(Cl)cc2)cs1`, the growth was 70.8% (inactive).

Take `CCCCCCNC(=O)Oc1ccc(/C(=C(/CC)Cc2ccccc2)c2ccc(OCCN(CC)CC)cc2)cc1`: the growth is 51.6% (inactive).

Take `Clc1ccc(N2N=C(c3cccc(Nc4ccncc4)c3)CC2c2ccc(Br)cc2)cc1` (stereo unspecified): the growth is -51% (active).

With `Cc1ccc(C2CC(c3cccc(Nc4ccncc4)c3)=NN2c2ccccc2)cc1` (stereo unspecified), the growth was -88.3% (active).

Regarding `CSc1nnc2c(=O)n(C)c(=O)n(C)c2n1`, the growth was 93.6% (inactive).

As to `O=S(=O)(NCCCNc1nccc(-c2c(-c3cccc(O)c3)nc3occn23)n1)c1ccc(F)cc1`, the growth is 81.9% (inactive).

With `O=C1Nc2c(ccc(Cl)c2Cl)/C1=C/c1ccc([N+](=O)[O-])cc1`, the growth was 110% (inactive).

Take `Cc1cccc(Oc2ccc(Nc3ncnc4ccc(NC(=O)CN(C)C)cc34)cc2Cl)c1`: the growth is 35.1% (inactive).

Take `CC(=O)c1cc2c(N)c(C(=O)Nc3cncc4ccccc34)sc2nc1C`: the growth is 94.3% (inactive).

Turning to `COc1ccc(-c2nc(N/N=C/c3c[nH]c4ccccc34)nc(N3CCOCC3)c2C#N)cc1`, the growth is 83.9% (inactive).

As for `Cc1ccc(S(=O)(=O)Nc2ccc(Cl)cc2)cc1`, the growth is 105% (inactive).

Take `C=C1C(=O)O[C@H]2[C@H]1CC/C(COC(=O)CCCCCC(=O)OC/C1=C/CC[C@@]3(C)O[C@H]3[C@H]3OC(=O)C(=C)[C@@H]3CC1)=C\CC[C@@]1(C)O[C@@H]21`: the growth was 62.8% (inactive).

In the case of `CCCCCN1C=C/C(=C\C(=O)N(C)c2ccc(Br)cc2)c2ccccc21`, the growth is 103% (inactive).

Consider `C/C(=C(/c1ccccc1)c1ccc(OCC(O)CNCCN2CCOCC2)cc1)c1ccccc1` (stereo unspecified), for which the growth is 54.3% (inactive).

On to `Cn1c(COC(=O)NCCN2CCOCC2)nc2c(N3CCOCC3)nc(-c3ccccc3)nc21`, for which the growth is -5.33% (active).

Turning to `COc1cc(CCNc2nc3cc(N)cc(N)c3nc2-c2ccccc2)cc(OC)c1`, the growth is 4.39% (active).

For the compound `O=C(Nc1nc(-c2ccccc2Cl)cs1)c1cc(-c2ccccc2)nc2ccc(Cl)cc12`, the growth was 84.2% (inactive).

`O=C1OC(=O)C2C1CC=CC2c1ccccc1` (stereo unspecified): the growth was 84.8% (inactive).

With `CCCCCCCCCCCC(=O)C(CCCCCCCCCC)C(=O)Nc1ccccc1` (stereo unspecified), the growth is 106% (inactive).

As for `COc1ccc(/C(=C\c2ccccc2)C(=O)O)cc1OC`, the growth was 103% (inactive).

Regarding `C=C1C(=O)O[C@H]2[C@H]1CC/C(COC(=O)/C=C/c1c[nH]c3ccccc13)=C\CC[C@@]1(C)O[C@@H]21`, the growth is -51.6% (active).

Take `CC1=CC[C@@H]2CC[C@]3(C)[C@H](CC[C@@H]4[C@@]5(C)CCCNC(C)(C)[C@@H]5CC[C@]43C)[C@H]2[C@@H]1C`: the growth was -53% (active).

With `N#CC1=C(N)Oc2c(ccc3ccccc23)C1c1ccc([N+](=O)[O-])cc1` (stereo unspecified), the growth was 50.4% (inactive).

For `CN(C)C(=O)OCc1nc2c(N3CCOCC3)nc(-c3ccccc3)nc2n1C`, the growth is -65.6% (active).

Turning to `C=C(C)[C@@H]1CC[C@]2(C(=O)NCCCN(CCC#N)CCC#N)CC[C@]3(C)[C@H](CC[C@@H]4[C@@]5(C)CCC(=O)C(C)(C)[C@@H]5CC[C@]43C)[C@@H]12`, the growth is 104% (inactive).

As for `COc1ccc(-c2cnnc3c(-c4cccc(C(F)(F)F)c4)cnn23)cc1`, the growth is 82.6% (inactive).

`CN1CCN(C(=O)[C@]2(C)CC[C@]3(C)CC[C@]4(C)C(=CC(=O)[C@@H]5[C@@]6(C)CCC(=O)NC(C)(C)[C@@H]6CC[C@]54C)[C@@H]3C2)CC1`: the growth is 98.1% (inactive).

As for `Cc1ccc2[nH]c(=S)n(-c3ccc(S(=O)(=O)Nc4ccc(Cl)nn4)cc3)c(=O)c2c1`, the growth is 104% (inactive).

`COc1cc(OC)c(/C=C/C(=O)c2ccc(Nc3ncnc4ccccc34)cc2)c(OC)c1`: the growth is 6.21% (active).

As for `O=C(/C=C/c1ccc[nH]1)c1ccc(-n2ccc(C(F)(F)F)n2)cc1`, the growth was 1.59% (active).

For the compound `COc1cc2nc(-c3ccc(C#N)cc3)[nH]c(=O)c2cc1OC`, the growth is 111% (inactive).

`O=c1[nH]nc(-c2ccc(Br)cc2)cc1Cc1ccc(O)cc1`: the growth is 108% (inactive).

For `Clc1ccc(C2CC(c3cccc(Nc4ccncc4)c3)=NN2c2ccccc2)cc1` (stereo unspecified), the growth is -7.31% (active).

With `C=C(C)[C@@H]1CC[C@]2(CO)CC[C@]3(C)[C@H](CC[C@@H]4[C@@]5(C)CCCNC(C)(C)[C@@H]5CC[C@]43C)[C@@H]12`, the growth was 23.2% (inactive).

`c1ccc(C2CC(c3cccc(Nc4ccncc4)c3)=NN2c2ccccc2)cc1` (stereo unspecified): the growth is 44.7% (inactive).
